Drawing on PubChem BioAssay, this text covers z-score and composite z-score for eleven compounds.

The source made the active and inactive calls. Unless noted, the rule behind the calls is not given here.

The nature of assay [1]: HepG2 liver cancer cell viability effects, profiling panel, resazurin fluorescence, 24 h, PK04 Diversity Set (AID 1172). Note: test concentration not given here. The settings on record: higher = more signal. Background: Alamar Blue is a resazurin reagent that responds to reducing activity.
The nature of assay [2]: basal S. cerevisiae growth modulation, no modifier, primary screen, OD600, strain BY4716, 24 h, basal condition (AID 1173). The settings on record: OD600, 24 h, higher = more signal, called active from +8 up or from −8 down.
The nature of assay [3]: MM1S myeloma cell viability, profiling panel, resazurin fluorescence, basal, 24 h, PK04 Diversity Set (AID 1174).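 Note: MM1S multiple myeloma cell line; test concentration not given here.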 The settings on record: higher = more signal, called active from +8 up or from −8 down.
Assay [4] concerns the target Dihydroorotate dehydrogenase (quinone), mitochondrial (Plasmodium falciparum (isolate 3D7)) (UniProt Q08210). As to the kind of experiment: PfDHODH enzyme inhibitors, primary screen, biochemical, C-terminal His tag, absorbance 600 nm (AID 1175).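 Note: recombinant parasite enzyme with a five histidine tag at its C terminus; test concentration not given here.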 The settings on record: DCIP absorbance 600 nm, higher = more signal, called active from +8 up or from −8 down.
A short description of assay [5]: P. aeruginosa biofilm formation inhibitors, primary screen, strain PAO1, LB-PBS medium, absorbance 600 nm (AID 1176). Note: test concentration not given here. The settings on record: P. aeruginosa PAO1 growth/biofilm, A600, 12 h; higher = more signal.
Assay [6] is described as follows: S. cerevisiae RM11-1a growth modifiers, primary screen, strain RM11-1a, OD600, basal, 24 h (AID 1177).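 Note: cultures grown under basal conditions with no added stressor; test concentration not given here.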 To be noted: OD600, 24 h, higher = more signal, called active from +8 up or from −8 down.
Assay [7] can be described thus: E. coli acrAB mutant growth effects, primary screen, E. coli filamentation inducers, strain DRC39, OD650, 24 h (AID 1178).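 Note: growth measured as culture turbidity by optical density at 650 nm; test concentration not given here.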 To be noted: higher = more signal, called active from +8 up or from −8 down.
Assay [8] in a line: E. coli acrAB mutant growth effects, primary screen, E. coli filamentation inducers, strain DRC39, OD650, 48 h (AID 1179).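 Note: screen aims at cell division blockers that make cells filament.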 The settings on record: E. coli DRC39 delta-acrAB growth, higher = more signal, called active from +8 up or from −8 down.
Assay [9] can be described thus: RPMI8226 myeloma cell viability, profiling panel, resazurin fluorescence, basal, 24 h, PK04 Diversity Set (AID 1180).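 Note: RPMI8826 multiple myeloma cell line at 5000 cells per well; test concentration not given here.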 The settings on record: higher = more signal.
In assay [10] the target is E3 ubiquitin-protein ligase XIAP (Homo sapiens) (UniProt P98170). As to the kind of experiment: XIAP binders, primary screen, biophysical, small-molecule microarray, fluorescence 635 nm (AID 1181).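 Note: score merges 667 nm emission and signal to noise over triplicate slides.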 To be noted: small-molecule microarray binding, higher = more signal.
Sequence of E3 ubiquitin-protein ligase XIAP (Homo sapiens) (P98170 whole entry, looked up): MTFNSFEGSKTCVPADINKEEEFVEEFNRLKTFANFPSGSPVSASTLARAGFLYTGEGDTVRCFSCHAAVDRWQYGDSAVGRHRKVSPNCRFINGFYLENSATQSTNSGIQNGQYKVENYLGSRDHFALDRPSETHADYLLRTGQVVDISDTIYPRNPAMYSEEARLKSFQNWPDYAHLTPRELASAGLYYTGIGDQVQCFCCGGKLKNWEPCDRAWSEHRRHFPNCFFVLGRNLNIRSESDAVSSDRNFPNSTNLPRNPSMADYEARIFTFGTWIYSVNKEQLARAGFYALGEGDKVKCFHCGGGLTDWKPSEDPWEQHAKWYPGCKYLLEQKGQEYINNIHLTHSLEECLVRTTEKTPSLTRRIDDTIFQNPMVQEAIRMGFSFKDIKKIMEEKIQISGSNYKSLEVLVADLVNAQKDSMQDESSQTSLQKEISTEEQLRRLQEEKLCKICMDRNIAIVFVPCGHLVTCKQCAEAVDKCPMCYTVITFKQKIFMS

Sequence of Dihydroorotate dehydrogenase (quinone), mitochondrial (Plasmodium falciparum (isolate 3D7)) (Q08210 whole entry, looked up): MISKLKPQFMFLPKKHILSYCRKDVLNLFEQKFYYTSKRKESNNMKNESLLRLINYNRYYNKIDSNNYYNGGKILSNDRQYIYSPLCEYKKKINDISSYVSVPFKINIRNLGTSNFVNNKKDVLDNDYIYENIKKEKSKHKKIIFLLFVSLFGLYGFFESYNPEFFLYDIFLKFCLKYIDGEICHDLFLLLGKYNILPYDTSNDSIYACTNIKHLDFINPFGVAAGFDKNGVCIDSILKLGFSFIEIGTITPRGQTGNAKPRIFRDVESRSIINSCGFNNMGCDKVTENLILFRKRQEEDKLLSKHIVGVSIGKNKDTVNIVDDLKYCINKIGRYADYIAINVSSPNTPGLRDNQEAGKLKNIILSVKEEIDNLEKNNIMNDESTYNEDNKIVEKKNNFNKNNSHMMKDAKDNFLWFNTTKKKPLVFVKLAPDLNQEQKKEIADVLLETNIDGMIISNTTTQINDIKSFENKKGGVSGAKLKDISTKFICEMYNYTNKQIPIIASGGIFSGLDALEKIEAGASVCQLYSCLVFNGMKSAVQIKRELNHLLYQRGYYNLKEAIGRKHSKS

For the compound `CCOC(=O)C[C@H]1[C@H](OC(=O)c2ccc(-c3ccccc3)cc2)[C@@H](NC(=O)c2ccc3ccccc3c2)c2cc(OCCCO)ccc2N1C(=O)Cc1ccc(OC)cc1`, the z-score is 0.339 in assay [1]; -0.461 (inactive) in [2]; 0.158 (inactive) in assay [3]; -0.501 (inactive) in assay [5]; -0.169 (inactive) in [6]; 0.281 (inactive) in [7]. Besides, the z-score in [8] was 0.454 (inactive); in assay [9], 0.507. Also, the composite z-score in [4] was -0.173 (inactive); in assay [10], 0.144.
`COc1ccc(NN2C(C(O)c3ccc(OC)c(OCc4ccccc4)c3)C=CC3C(=O)N(C4CCCCC4)C(=O)C32)cc1` (stereo not given): the z-score in [1] was 1.03; in assay [2], -1.76 (inactive); in [3], 0.0269 (inactive); in [5], 0.946 (inactive); in [6], -0.221 (inactive); in assay [7], -0.101 (inactive). For the same compound, the z-score is 1.19 (inactive) in [8] and 0.0424 in assay [9]. Besides, the composite z-score in [4] is -0.0522 (inactive); in [10], -0.141.
`COCCCNC(=O)[C@@]1(c2ccc([N+](=O)[O-])cc2)CC(=O)N(CC23CC4CC(CC(C4)C2)C3)[C@@H]1c1ccc(CO)cc1`: the z-score in assay [1] was -1.04; in assay [2] it was -0.67 (inactive); in assay [3], -1.62 (inactive); in assay [5], 0.981 (inactive); in [6], -0.24 (inactive); in assay [7] it was 0.788 (inactive). Besides, the figures for the z-score in assay [8] and in [9] were 0.351 (inactive) and -1.96, respectively. For the same compound, the composite z-score is 0.431 (inactive) in assay [4] and 0.0374 in assay [10].
Take `COC(=O)[C@@]1(Cc2ccccc2N=[N+]=[N-])COC(c2ccc(OCCCO)cc2)=N1`: the z-score in [1] is -0.799; in assay [2], -10.7 (active); in assay [3] it was -1.43 (inactive); in [5], 0.907 (inactive); in [6], 1.42 (inactive); in assay [7], -0.993 (inactive). In addition, the z-score was -1.46 (inactive) in [8] and -0.496 in assay [9]. The figures for the composite z-score in assay [4] and in assay [10] were 0.215 (inactive) and 0.0593, respectively.
In the case of `[N-]=[N+]=NCc1ccccc1C[C@@]1(C(=O)N2CCOCC2)N=C(c2ccc(OCCCO)cc2)O[C@@H]1c1ccccc1CN=[N+]=[N-]`, the z-score in assay [1] was -0.638; in assay [2], 0.418 (inactive); in assay [3], -2.22 (inactive); in assay [5], 2.03 (inactive); in assay [6], 1.19 (inactive); in assay [7], 0.296 (inactive). Also, the figures for the z-score in [8] and in assay [9] were 1.06 (inactive) and -1.46, respectively. Moreover, the composite z-score in [4] was -0.346 (inactive); in [10] it was -0.138.
On to `O=C(CS)NCCCCCCNC(=O)[C@H]1C[C@H]2C(=O)NCC(=O)N2[C@H]1c1ccc(O)cc1`, for which the z-score in assay [1] was -0.0808; in assay [2] it was 0.309 (inactive); in assay [3] it was -0.722 (inactive); in [5], 0.395 (inactive); in [6], -0.14 (inactive); in assay [7] it was -0.389 (inactive). For the same compound, the z-score in assay [8] is -0.405 (inactive); in assay [9], -0.521. Besides, the composite z-score in assay [4] is -0.864 (inactive); in [10] it was 0.102.
As to `COCC(=C=CC[C@H](O)c1ccc(OCCO)cc1)C[C@H](O)c1cc(Cl)cc(Cl)c1O`, the z-score is 0.751 in assay [1]; -18 (active) in assay [2]; 0.668 (inactive) in assay [3]; 0.354 (inactive) in assay [5]; -22.1 (active) in [6]; 1.43 (inactive) in assay [7]. Further, the figures for the z-score in assay [8] and in assay [9] were 1.27 (inactive) and 0.708, respectively. In addition, the composite z-score in assay [4] was -4.37 (inactive); in assay [10], 0.0724.
Take `CC1=C2[C@@H](CCc3ccccc3)OB(O)C[C@@H]2n2c(=O)n(-c3ccccc3)c(=O)n2C1`: the z-score in [1] is -0.32; in assay [2], -2.07 (inactive); in assay [3], -0.498 (inactive); in assay [5], -0.177 (inactive); in [6], -0.42 (inactive); in assay [7] it was -0.618 (inactive). Moreover, the z-score in assay [8] was -0.63 (inactive); in assay [9], -0.582. For the same compound, the composite z-score was 0.369 (inactive) in [4] and 0.0193 in assay [10].
Take `COCCOC(=O)N1C(=O)[C@@]2(c3cc(C#CCNC(N)=O)ccc31)[C@H](c1ccccc1OCCO)N1[C@H](c3ccccc3)[C@H](c3ccccc3)OC(=O)[C@H]1[C@@H]2C(N)=O`: the z-score in [1] was -0.554; in assay [2] it was 1.91 (inactive); in [3], -0.279 (inactive); in assay [5] it was 0.971 (inactive); in assay [6], 2.64 (inactive); in assay [7] it was -0.144 (inactive). Further, the z-score in [8] was -0.375 (inactive); in assay [9], 0.138. The values for the composite z-score in assay [4] and in [10] were 1.39 (inactive) and -0.0525, respectively.
On to `[N-]=[N+]=NCc1ccccc1C[C@]1(C(=O)O)N=C(c2ccc(OCCCO)cc2)O[C@H]1c1ccccc1`, for which the z-score in assay [1] was 0.922; in assay [2], -2.17 (inactive); in [3], 0.111 (inactive); in assay [5], 0.755 (inactive); in assay [6], -0.923 (inactive); in assay [7], -0.168 (inactive). Besides, the z-score in [8] was -0.429 (inactive); in [9], 0.525. For the same compound, the composite z-score in assay [4] is 0.732 (inactive); in [10], -0.0482.
As for `[N-]=[N+]=NCc1ccccc1C[C@]1(C(=O)O)N=C(c2ccc(OCCCO)cc2)O[C@H]1c1ccccc1CN=[N+]=[N-]`, the z-score is 0.924 in [1]; -3.5 (inactive) in assay [2]; 0.349 (inactive) in assay [3]; 0.563 (inactive) in assay [5]; -1.05 (inactive) in assay [6]; 0.279 (inactive) in assay [7]. The z-score is -0.717 (inactive) in assay [8] and -0.0479 in assay [9]. Besides, the composite z-score in [4] is -2.16 (inactive); in [10] it was -0.139.
